According to PubChem BioAssay:
Calls of active or inactive are those of the source. How the calls were made is not given here.

molecular target: Pantothenate synthetase (Mycobacterium tuberculosis (strain ATCC 25618 / H37Rv)) (UniProt P9WIL5); assay: Recombinant Mtb pantothenate synthetase (PanC) inhibitors, coupled enzyme, confirmatory (AID 375); settings: coupled enzyme assay; at 10 µM, hits give high values;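 further: 0% = full reaction with vehicle and 100% = no enzyme background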
Sequence (P9WIL5 whole entry, looked up): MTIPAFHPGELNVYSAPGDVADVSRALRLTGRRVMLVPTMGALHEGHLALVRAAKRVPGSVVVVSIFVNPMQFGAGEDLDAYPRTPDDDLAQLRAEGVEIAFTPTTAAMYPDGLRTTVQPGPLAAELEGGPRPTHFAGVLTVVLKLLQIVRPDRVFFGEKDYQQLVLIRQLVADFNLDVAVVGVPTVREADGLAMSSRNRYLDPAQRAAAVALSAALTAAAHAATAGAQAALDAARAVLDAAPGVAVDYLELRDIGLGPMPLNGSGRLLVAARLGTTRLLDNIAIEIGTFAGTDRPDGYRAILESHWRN

SMILES	inhibition
CCCCOc1ccc(C(=O)CCN2CCCCC2)cc1	9% (inactive)
COc1cc(C2Nc3cccc4cccc(c34)N2)cc(OC)c1O	0% (inactive)
CSc1nc2c(c(=O)n1C)SC(C)C2 (stereo not given)	0% (inactive)
COc1cccc2cc(C(=O)C3=C(O)C(=O)N(CCCN4CCOCC4)C3c3ccncc3)oc12 (stereo not given)	0% (inactive)
CC(C)OC(=O)CSc1nc2cccnc2n1C1CCCCC1	4% (inactive)
O=C(CN1CCC(c2nc3ccccc3s2)CC1)NCc1cccs1	3% (inactive)
CCCOc1ccccc1NC(=O)c1ccc(N)cc1	3% (inactive)
c1ccc(-c2noc(C3CCCCC3)n2)nc1	0% (inactive)
CC(=O)[C@@]1(O)CC[C@H]2[C@@H]3C[C@H](C)C4=CC(=O)C=C[C@]4(C)[C@@]3(F)[C@@H](O)C[C@@]21C	6% (inactive)
CC(C)Oc1ccc(N2CC(C(=O)Nc3ccccc3F)CC2=O)cc1 (stereo not given)	0% (inactive)
COC(=O)c1[nH]c(C)c(/C(O)=C2\C(=O)C(=O)N(CCN3CCOCC3)C2c2cccs2)c1C (stereo not given)	4% (inactive)
Cc1cc(C)n(-c2nc3ccccc3c(=O)n2OCCOc2ccccc2)n1	3% (inactive)
Cc1ccc(NC2=NC3(CCCCC3)N=C(N)N2)c(C)c1	3% (inactive)
COc1nc(NCCc2ccc(OC)c(OC)c2)nc(NC(C)(C)CO)n1	0% (inactive)
O=C(Nc1ccc(N2C(=O)C3C4C=CC(C4)C3C2=O)cc1)Nc1cccnc1 (stereo not given)	0% (inactive)
COC(=O)Cc1c(C)nc2nc[nH]n2c1=O	0% (inactive)
COc1ccc(N2C(=O)c3cccc4cccc(c34)C2=O)nn1	0% (inactive)
CCC(=O)N(CCCN(C)C)c1nc(-c2cc(OC)ccc2OC)cs1	6% (inactive)
O=C(Nc1ccc(N2CCOCC2)c(Cl)c1)c1ccc(Br)o1	0% (inactive)
N#CC1=C(N)n2c(s/c(=C\c3ccco3)c2=O)=C(C#N)C1c1ccco1 (stereo not given)	0% (inactive)

SMILES	inhibition
O=C(NC1CCCc2ccccc21)C1CCN(c2nnc(-n3cccc3)s2)CC1 (stereo not given)	0% (inactive)
CC(=O)N(CCN(C(C)=O)c1ccccc1)c1ccccc1	0% (inactive)
O=C(CCNS(=O)(=O)c1cccc2nsnc12)Nc1ccc2c(c1)OCCO2	0% (inactive)
COc1ccc2ccccc2c1CN1CCCC(CO)C1 (stereo not given)	0% (inactive)
COc1ccc(NS(=O)(=O)c2ccc(NC(C)=O)cc2)cc1OC	0% (inactive)
CCC(C(=O)NC1CCCC1)N(Cc1ccco1)C(=O)Cn1nnc(-c2ccc(C)cc2)n1 (stereo not given)	5% (inactive)
COc1ccc(CC(=O)NC2CCN(CC(=O)Nc3ccc4c(c3)OCCO4)CC2)cc1OC	0% (inactive)
c1coc(Cn2nnnc2CN2CCN(C3CCCC3)CC2)c1	0% (inactive)
COc1ccccc1OCCCn1c(=O)oc2ccccc21	0% (inactive)
Cn1c(=O)[nH]c(=O)c2c1nc(N1CCNCC1)n2CCOc1ccccc1	0% (inactive)
CCOc1ccccc1NC(=O)CSc1nnc(Cc2cccn2C)n1-c1ccc(F)cc1	5% (inactive)
COc1ccc(C)cc1NC(=O)COCC(=O)O	0% (inactive)
COC(=O)c1cccc(Oc2nc3c(c(=O)n(C)c(=O)n3C)n2C(C)C)c1	1% (inactive)
CCCc1cn(S(=O)(=O)c2ccc(OC)cc2OC)nc1N	0% (inactive)
COC(=O)Nc1nc2ccc(C(=O)c3ccccc3)cc2[nH]1	1% (inactive)
CC(C)(C)NC(=O)NC(=O)COc1ccccc1C#N	3% (inactive)
O=C(Cn1nnc(-c2ccc(S(=O)(=O)N3CCCC3)cc2)n1)NCC1CCCO1 (stereo not given)	0% (inactive)
Cc1c(NC(=O)c2ccc(COc3ccc4ccccc4c3)o2)c(=O)n(-c2ccccc2)n1C	0% (inactive)
COc1ccccc1Cn1nnc2c(=O)[nH]c(C3CCN(C(=O)c4ccccc4Cl)CC3)nc21	0% (inactive)
Cc1nc2ccccc2c(=O)n1NC(=O)c1c(O)c2c(n(CC(C)C)c1=O)CCCC2	0% (inactive)
